# MEKK2mut PB1 HTS = signal of MEK5 binding to mutant human MEKK2 PB1 domain | bead flow cytometry, Alexa488-MEK5 binding to MEKK2 mutant | percent response, % at 10 µM | actives 0.35% (n = 290,000) | AID 1530; in the data active means percent response above about 24%, passing the limit was not always enough
# MEKK2 WT-MEK5 = raises or lowers MEK5 binding to wildtype human MEKK2 PB1 domain | bead flow cytometry, Alexa488-MEK5 binding to MEKK2 WT; actives lie on both sides | binding response (% of control), % at 10 µM | actives 1.1% (n = 290,000) | AID 1531; in the data active means binding response below about 67% or above about 130%
# ATG4B inhibitor = inhibitors of human ATG4B cysteine protease; actives 0.51% (n = 340,000); inhibition, % at 8.33 µM; ATG4B cleavage of LC3-PLA2, NBD-HPC fluorescence, 1 h; in the data active means inhibition above about 40%
# UBC13 inh = human UBC13 polyubiquitination inhibition. P61088. UBC13 polyubiquitin chain formation, TR-FRET. inhibition, % at 20 µM. actives 0.47% (n = 330,000). AID 485273; in the data active means inhibition above about 45%, passing the limit was not always enough
# Target sequence (P61088 whole entry, looked up): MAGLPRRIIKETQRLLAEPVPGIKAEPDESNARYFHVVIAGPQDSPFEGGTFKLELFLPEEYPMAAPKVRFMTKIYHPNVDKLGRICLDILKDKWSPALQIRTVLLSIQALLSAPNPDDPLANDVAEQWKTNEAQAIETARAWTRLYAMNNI
# PREPL inh = inhibitors of human prolyl oligopeptidase-like enzyme PREPL; Q4J6C6; recombinant PREPL, fluorescence polarization activity-based probe; inhibition, % at 5.96 µM; actives 0.68% (n = 320,000); AID 2751; in the data active means inhibition above about 43%
# MEKK3 PB1 HTS = MEKK3-MEK5 PB1 interaction, increase or decrease; bead-based flow cytometry, Alexa488-MEK5 binding to MEKK3; actives lie on both sides; 0 = blocked by unlabeled MEK5, 100 = vehicle; actives 1.4% (n = 290,000); AID 1529; binding response (% of control), % at 10 µM;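 active means binding response more than 3 SD above or below the average of its plate-row segment, actives on both sides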;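 further: Alexa488 bead fluorescence after subtracting the streptavidin-only scavenger bead signal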
# MEKK2wt confirm = raises or lowers MEK5 binding to wildtype human MEKK2, retest. shares compounds with MEKK3 PB1 HTS. bead flow cytometry, Alexa488-MEK5 binding to MEKK2 WT; actives lie on both sides. binding response (% of control), % at 10 µM. actives 2.4% (n = 5,900); in the data active means binding response below about 16% or above about 210%; inactive means in between
# MEKK2mut-MEK5 = signal of MEK5 binding to mutant human MEKK2, retest. shares compounds with MEKK3 PB1 HTS. bead flow cytometry, Alexa488-MEK5 binding to MEKK2 mutant. percent response, % at 10 µM. actives 2% (n = 5,900). AID 1893; in the data active means percent response mostly above about 71%, no sharp cut-off; inactive means mostly below about 38%;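 further: higher means compound restores mutant binding toward wildtype level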
# MEKK3-MEK5 inh = confirmation of inhibitors of MEK5 binding to human MEKK3; shares compounds with MEKK3 PB1 HTS; bead flow cytometry, Alexa488-MEK5 binding to MEKK3; hits give low values; binding response (% of control), % at 10 µM; actives 1.8% (n = 5,900);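 active means binding response below 72% of control, or above a set upper limit, though filed actives all read lower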
# Numbers stand for hits; n = inactive; x = no result shown; [ ] = dose if it differs, or a comment. Sampled rows, rich in hits. Any-hit rate of the full collection: about 3.1%.
SMILES,MEKK2mut PB1 HTS,MEKK2 WT-MEK5,ATG4B inhibitor,UBC13 inh,PREPL inh,MEKK3 PB1 HTS,MEKK2wt confirm,MEKK2mut-MEK5,MEKK3-MEK5 inh
Cc1[nH]c2ccccc2c1/C=N/Nc1nc2ccccc2[nH]1,n,140,n,n,53,n,n,n,n
O=C1C=CC(=O)N1CCCCCCN1C(=O)C=CC1=O,62,n,n,x,n,n,n,n,n
CC(C)c1ccc2[nH]c(O)c(N=NC(=S)NCCc3ccccc3)c2c1,n,n,n,n,n,n,x,x,x
CCOc1ccc2c(c1)c(N=NC(=N)N)c(O)n2C,n,n,n,n,n,128.0,n,n,n
O/C(=C\c1nc2ccccc2nc1/C=C(\O)c1ccccc1)c1ccccc1,n,20,n,n,n,n,x,x,x
CCC(C)[C@H]1CN=C(N)N1CCc1cccc(F)c1 (stereo not given in full),n,n,n,n,n,n,x,x,x
O=S1(=O)N=C(N2CCOCC2)c2ccccc21,n,n,n,n,n,n,x,x,x
CCOc1ccc(C(=O)/C=C/c2cn(CN3CCN(C)CC3)c3ccccc23)cc1,41,204,n,n,n,n,n,n,n
COC(=O)/C(=C\c1ccc2c(c1)c1ccccc1n2C)NC(=O)c1ccccc1,n,2.0[inhibitor],n,n,n,2.0[inhibitor],n,n,n
COc1cc2c(cc1NC(=S)Nc1cccc(C(F)(F)F)c1)oc1ccccc12,n,153.0,n,n,n,n,n,n,n
O=C(CSc1nnc(-c2ccco2)o1)N1c2ccccc2CCc2ccccc21,n,n,n,n,n,80[inhibitor],n,n,n
Cc1ccc(C(C)NC(=O)COC(=O)C2=COCCO2)cc1C (stereo not given),x,x,n,n,n,x,x,x,x
CCc1ccc(C2=Nn3c(nnc3-c3cccs3)SC2)cc1,n,n,n,n,n,126,n,n,n
CN(C)CCCN(C(=O)CCc1ccccc1)c1nc2c(F)cccc2s1,n,n,n,n,n,n,x,x,x
Cn1cccc1CC(=O)NNC(=O)Nc1ccc(F)cc1,n,n,n,n,n,147,n,n,n
Cc1cccc(N=C2NC(=O)/C(=C/c3cccn3C)S2)c1,n,n,n,n,n,n,x,x,x
NC(N)=NN=C(c1ccc(F)cc1)c1ccc(C(F)(F)F)cc1,x,x,n,x,x,x,x,x,x
CSc1ccccc1NC(=O)c1noc(C)c1[N+](=O)[O-],n,n,n,n,n,n,x,x,x
CCN(C(=O)CSc1nc2ccccc2o1)c1c(N)n(Cc2ccccc2)c(=O)[nH]c1=O,x,x,n,n,n,x,x,x,x
COc1cc(CN(CCN(C)C)Cc2ccccc2)ccc1OCc1ccccc1,n,138,n,n,n,n,n,n,n
O=C(NNc1cc(Cl)ccc1Cl)c1c(F)cccc1Cl,n,n,n,n,n,129,n,n,n
CCN1CCc2c(sc(N)c2C#N)C1,n,n,n,n,n,n,x,x,x
CCSc1nnc(NC(=O)/C=C/c2ccco2)s1,n,n,n,n,n,n,x,x,x
C=CCOc1ccc(/C=C2\N=C(C)OC2=O)cc1OC,n,53[inhibitor],n,n,n,61[inhibitor],n,n,n
CC(CC(=O)NCc1ccco1)S(=O)(=O)c1ccc2c(c1)CCN2C(=O)C1CC1 (stereo not given),n,n,n,n,n,n,x,x,x
O=c1c([N+](=O)[O-])c[nH]c2ccccc12,n,n,n,n,n,135,n,n,n

# Screening results deposited in PubChem BioAssay by several laboratories.
